Screening data (PubChem)
Only a selection was taken, and hits are over-represented in it overall.
TTR transcr act = TTR transcription activators in neuroblastoma reporter cells, primary screen, cell-based, luminescence, SH-SY5Y, TTR promoter Gaussia luciferase; activation, % at 16.7 µM; 92,000 tested, 1.3% active; 100% = recombinant luciferase protein wells;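 active = activation above the mean of all tested compounds plus 3 SD, cut at about 9.5% in these data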;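 also: cells exposed to compounds for one day before reading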
TTR inh HuH7 = TTR promoter reporter inhibitors in hepatoma cells, counter-screen for TTR transcription activator project, cell-based, luminescence, HuH7 hepatoma | shares compounds with TTR transcr act | HuH7 TTR promoter-Gaussia luciferase reporter | inhibition, % at 16.7 µM | 1,100 tested, 4% active;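 active = average inhibition above the solvent-only control wells' mean plus 3 SD, cut at about 15% in these data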;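 also: inhibitors lower well luminescence so higher value means more inhibition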
TTR act confirm = TTR transcription activators, retest, confirmation, cell-based, luminescence, SH-SY5Y, triplicate; SHSY5Y TTR promoter Gaussia luciferase; 100% = purified Lucia enzyme wells, no cells; 1,100 tested, under 10 active; activation, % at 16.7 µM; shares compounds with TTR transcr act;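 active = mean activation above a set limit taken from the earlier primary screen, cut at about 11% in these data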
A number is an active result; n = inactive.

SMILES	TTR transcr act	others
COC(=O)[C@]12C[C@H](CC(=O)N3CCOCC3)C(=O)N(Cc3ccc4c(c3)OCO4)C1=C[C@H](C(C)C)O[C@@H]2C1CC1	n
Cc1ccc(C(=O)OCC(=O)NCc2cccs2)cc1	11.2	TTR inh HuH7=n;TTR act confirm=n
CCN1C(=O)[C@H]2[C@H]3CN=C(SCc4ccc(C#N)cc4)N3[C@@](C)(C(=O)OC)[C@H]2C1=O	n
CC(C)(O)[C@H](O)COc1c2ccoc2cc2oc(=O)ccc12	n
CCC[C@H]1[C@@H](NC(=O)c2ccc(Cl)cc2)CC[C@@]23CCCN2C(=O)CCC[C@@H]13	n
CS(=O)(=O)N1N=C(c2ccco2)CC1c1ccc(Br)cc1 (centres undefined)	18	TTR inh HuH7=n;TTR act confirm=n
Cc1cc(C)cc(C(=O)N2CCC(CCC(=O)NC3CC3)CC2)c1	n
O=C(OC12CCCN(C1)/C(=C/c1cccnc1)C2)c1ccc(F)cc1 (centres undefined)	n
Cc1ccc(NC(=O)C2CC3CCC2C3)cc1 (centres undefined)	n
COc1ccc(NC(=O)CCCC(=O)O)cc1Cl	n
CCCCCCCCN1C(=O)[C@@H](CC(=O)NCCCOC)C[C@@]2(C(=O)OC)C1=C[C@H](C(C)C)O[C@@H]2C1CC1	n
CC(=O)O[C@H]1C[C@@H](n2cnc3c(Cl)ncnc32)[C@@H]2OC(C)(C)O[C@@H]21	n
Cc1noc(C)c1NC(=O)Nc1ccc2c(c1)C(=O)N([C@@H](C)CO)C[C@@H](C)[C@H](CN(C)S(=O)(=O)c1ccc(F)cc1)OCCCC[C@H](C)O2	n
Cc1cccnc1N=O	n
Cc1ccc(N2C(=O)C3CCCN3C2=S)cc1C (centres undefined)	20	TTR inh HuH7=n;TTR act confirm=n
c1ccc(Cn2ccc3ccc(-c4ccc5ccn(Cc6ccc(-c7ccccc7)cc6)c5c4)cc32)cc1	n
COC(=O)[C@]12C[C@H](CC(=O)NCCC(C)C)C(=O)N(Cc3ccco3)C1=C[C@H](C1CCCC1)O[C@@H]2C	n
O=C(NCc1ccc(F)cc1)c1cc(S(=O)(=O)N2CCCCC2)c[nH]1	n
O=C(Cn1ccc(C(F)(F)F)n1)N/N=C/c1cccs1	n
O=C1CCCc2c1nc(-c1ccc([N+](=O)[O-])cc1)n2O	12	TTR inh HuH7=n;TTR act confirm=n
COc1cc(CN2CCCC(CO)(Cc3ccccc3)C2)ccc1O (centres undefined)	n
Cc1ccccc1NC(=O)c1ccccn1	n
O=c1cc(O)c2sc(Nc3ccc(Cl)c(F)c3)nc2[nH]1	9.9	TTR inh HuH7=17;TTR act confirm=n
CC(CCc1ccccc1)NC(=O)Cc1ccc(Br)cc1 (centres undefined)	n
COC(=O)[C@]12C[C@H](CC(=O)N3CCN(C(=O)C4CC4)CC3)C(=O)N(Cc3ccccc3)C1=C[C@H](COCc1ccccc1)O[C@@H]2C	n
SMILES	TTR transcr act	others
C[C@H]1[C@@H](NC(=O)C#Cc2ccccc2)CC[C@@]23CCCN2C(=O)CCC[C@@H]13	n
Cc1onc(C(=O)N2CCN(C(c3ccc(Cl)cc3)c3ccc(Cl)cc3)CC2)c1[N+](=O)[O-]	n
CC[C@]12c3[nH]c4cc(-c5ccco5)ccc4c3CCN1C(=O)[C@@H](CC(=O)NCCC1=CCCCC1)C[C@@H]2C(=O)N1CCN(C(=O)C2CC2)CC1	n
CCc1noc(C)c1C(=O)Nc1cc(S(=O)(=O)N2CCCCC2)ccc1N(C)C	11	TTR inh HuH7=n;TTR act confirm=n
Cc1ccc(N2C(=O)CC(Cn3nc(C)cc3C)C2=O)cc1 (centres undefined)	n
COCC(=O)Nc1cc(OC)c(Cl)cc1OC	n
O=C(Cc1c(O)c2ccccc2[nH]c1=O)NCc1ccccc1F	14.1	TTR inh HuH7=n;TTR act confirm=n
COc1ccc(NC(=O)C(CCCCNC(=O)OC(C)(C)C)NC2(C(=O)NCCc3c[nH]c4ccccc34)CCCCC2)cc1 (centres undefined)	n
CCc1cc(=O)oc2c(C)c(OCC(=O)NCCCN3CCOCC3)ccc12	n
CO[C@H]([C@H](C)/C=C/N(C)C=O)[C@@H](C)C(=O)CC[C@H](C)[C@H](O)[C@H](C)[C@H]1OC(=O)/C=C/C(C)=C/C[C@H](O)C[C@@H]2C=CC[C@@H](C[C@H](OC)[C@@H](C)[C@@H](OC)C[C@@H](OC)[C@@H]1C)O2	n
O=C(CCN1C(=O)C2CC=CCC2C1=O)N1CCN(c2ccccn2)CC1 (centres undefined)	9.7	TTR inh HuH7=n;TTR act confirm=n
O=C(OCC#CCSc1nnc(-c2cccc3ccccc23)o1)C1CCC1	n
Cc1ccc(S(=O)(=O)N2C(N)=C(C(=O)NCc3ccc(Br)cc3)C(c3ccc(Cl)cc3)C2C(=O)c2ccccc2)cc1 (centres undefined)	n
COC[C@H]1CCCN1c1cccc2c1S(=O)(=O)N1CC[C@@H](C1)O2	n
COc1ccc(/C=C/C(=O)OCC(=O)c2c(N)n(C)c(=O)n(C)c2=O)c(OC)c1	9.8	TTR inh HuH7=n;TTR act confirm=n
Brc1ccc(-c2noc3c2-c2nc(C4CCCCC4)sc2CC3)cc1	14	TTR inh HuH7=n;TTR act confirm=n
Fc1cccc(F)c1-c1nc2c(s1)CCc1onc(-c3ccc(Br)cc3)c1-2	n
Cc1cc(N2CCC[C@@H]2C)nc2ccccc12	n
COC(=O)[C@]12C[C@H](CC(=O)NCCCCc3ccccc3)C(=O)N(Cc3ccc(Cl)cc3Cl)C1=C[C@H](C(C)C)O[C@@H]2C1CC1	n
COC(=O)[C@]12C[C@H](CC(=O)NCCCN3CCCC3=O)C(=O)N(Cc3ccc4c(c3)OCO4)C1=C[C@H](C(C)C)O[C@@H]2C1CC1	n
CCOC(=O)c1ccc(NC(=O)Nc2ccc3c4c(cccc24)C(=O)N3CC)cc1	n
Cc1ccc(-c2n[nH]c(=S)n2/N=C/c2sccc2C)cc1	n
COC(=O)[C@]12C[C@H](CC(=O)N3CCN(C(=O)c4ccco4)CC3)C(=O)N(Cc3ccc(Cl)cc3Cl)C1=C[C@H](COCc1ccccc1)O[C@@H]2C	n
COc1nc(Oc2ccc(/C=N/O)cc2)nc(N(C)C)n1	n
CCOC(=O)[C@@]12CCCC=C1N(CCc1ccc(Cl)cc1)C(=O)[C@H]2CC(=O)N1CCCCC1	n
SMILES	TTR transcr act	others
CCCC[C@H](C(=O)N(CC)c1ccccc1)[C@@H](O)c1ccc(C(C)=O)cc1	n
Cc1csc(NC(=O)CCc2c(C)nc3cc(-c4ccc(Cl)cc4)nn3c2C)n1	n
COc1ccccc1CNC(=O)c1ccc2c(=O)n(CC3CCCO3)c(=S)[nH]c2c1 (centres undefined)	n
Cn1cc(CCNC(=O)CC2C(=O)NCCN2Cc2cccc(Oc3ccccc3)c2)cn1 (centres undefined)	n
CC(OP(=O)(O)C(NC(=O)[C@H](Cc1ccc(O)cc1)NC(=O)OC(C)(C)C)C(C)C)C(=O)O (some centres undefined)	n
Cc1ccc(C(=O)CC2SC(N)=NC2=O)cc1 (centres undefined)	20	TTR inh HuH7=n;TTR act confirm=n
COC(=O)C(CCCCNC(=O)OCc1ccccc1)NC(=O)CN (centres undefined)	n
C[C@H]1[C@@H](NC(=O)c2ccc(Cl)c(C(F)(F)F)c2)CC[C@@]23CCCN2C(=O)CCC[C@@H]13	n
CCc1c2c3n4c1CCC[C@@H]4C[C@@H]3O[Si](C(C)C)(C(C)C)OC(C)C2=O (some centres undefined)	n
COC(=O)[C@]12C[C@H](CC(=O)NCC3CCCCC3)C(=O)N(Cc3cccc4ccccc34)C1=C[C@H](COCc1ccccc1)O[C@@H]2C	n
CC(=O)C1CCC2C3CCC4=CC(=O)C=CC4(C)C3CCC12C (centres undefined)	n
COc1ccc(C2CC(=O)Nc3cc(OC)c(OC)cc32)cc1 (centres undefined)	n
COc1ccc(Oc2c(-c3cccs3)cnn(-c3ccc(C)cc3)c2=O)cc1	n
